High-throughput results as filed in PubChem.
PrPC TRFRET = inhibitors of human cell surface prion protein PrPC; TR-FRET read-out; P04156; 0.43% of 370,000 active; inhibition, % at 13.8 µM; AID 720596; in the data active = inhibition above about 24%; note: 0% = median of the test wells and 100% = reference compound wells
PrP 5UTR inh = suppresses PrP 5' UTR mRNA reporter expression; 0.35% of 340,000 active; cell-based PrP 5' UTR mRNA reporter, plate reader; AID 488862; inhibition, % (concentration not given with the values); in the data active = inhibition above about 52%; note: 0 = median of the neutral control wells
BJeLR viability = kills HRASV12-expressing BJeLR cells. inhibition, % (concentration not given with the values). 0.17% of 300,000 active. BJeLR (HRASV12) viability, CellTiter-Glo ATP luminescence, 48 h. AID 1554; in the data active = inhibition above about 50%
MazF activator = MazEF (E. coli) toxin RNase activation; P0AE70; FAM/BHQ RNA-DNA oligo cleavage fluorescence, 5 h; activation, % at 20 µM; 0.32% of 350,000 active; AID 504720; in the data active = activation above about 50%
Target sequence (P0AE70 whole entry, looked up): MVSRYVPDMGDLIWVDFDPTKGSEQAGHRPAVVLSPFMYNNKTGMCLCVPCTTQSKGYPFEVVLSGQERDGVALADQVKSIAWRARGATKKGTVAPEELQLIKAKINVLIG
PrP 5UTR single = prion 5' UTR mRNA inhibition, cherry-pick retest | shares compounds with PrP 5UTR inh | cell-based prion protein 5' UTR reporter, plate reader | inhibition, % at 2.5 µM | 48% of 1,100 active | AID 504592; in the data active = inhibition above about 54%
* marks the source's active call; other numbers are inactive results; . = no result shown; ! = repeats disagree. Shown are actives, neighbours in structure and some others; about 1.1% of the full set was active somewhere.

SMILES | PrPC TRFRET | PrP 5UTR inh | BJeLR viability | MazF activator | PrP 5UTR single
CCN(CC)S(=O)(=O)c1ccc(C(=O)O)cc1 | -2.7 | 80.0* | 5.9 | -2.7 | 8.4
COC(=O)[C@]12C[C@H](CC(=O)NCCCN3CCCC3=O)C(=O)N(Cc3ccc4c(c3)OCO4)C1=C[C@H](C(C)C)O[C@@H]2C1CC1 | -10.2 | . | . | . | .
CCOC(=O)OC(C)OC(=O)[C@@H]1N2C(=O)[C@@H](NC(=O)[C@H](N)c3ccccc3)[C@H]2SC1(C)C (stereo partly drawn) | -3.9 | 54.5* | . | 6.8 | -8.2
O=C(C1CCCCC1)n1ccc2ccc(-c3ccc4ccn(Cc5ccccc5)c4c3)cc21 | 1.3 | . | . | . | .
COc1ccc(NC(=O)N(C)C[C@H]2Oc3ccc(NC(=O)Nc4ccc(C(F)(F)F)cc4)cc3C(=O)N([C@H](C)CO)C[C@@H]2C)cc1 | 10.0 | 65.4* | . | 4.5 | -23.2
O=S1(=O)c2cc(Cl)ccc2N2CC[C@H](C2)N1Cc1ccc(Cl)c(Cl)c1 | -4.8 | . | . | . | .
CCOC(=O)c1ccc(-[n+]2c(-c3ccccc3)cc(-c3ccccc3)cc2-c2ccccc2)cc1 | . | -14.9 | 19.8 | 15.9 | .
COc1ccccc1-c1nnc(SCC(=O)NC2CCCCC2)o1 | 3.1 | 75.5* | -8.0 | 3.5 | -3.7
Cc1c(COC(=O)NC(C)C)c(COC(=O)NC(C)C)c2n1CS(=O)(=O)C2 | -3.8 | . | . | . | .
C[C@H](CO)N1C[C@H](C)[C@H](CN(C)C(=O)Nc2cccc(F)c2)Oc2cc(Br)ccc2S1(=O)=O | -6.0 | . | . | . | .
COc1cc(C2c3[nH]c4ccccc4c3CC3COC(=O)N32)cc(OC)c1O (stereo not drawn) | 4.0 | 58.6* | . | 5.4 | 89.7*
Cc1ccc(-n2[nH]c(=O)c(-c3ccccn3)c2C)cc1 | 9.5 | 71.6* | 4.0 | 15.7 | 68.4*
COC(=O)c1ccc(S(=O)(=O)N2CCC(NC(=O)CCC3CCCC3)CC2)cc1 | 0.8 | . | . | . | .
COC(=O)[C@]12C[C@H](CC(=O)N3CCSCC3)C(=O)N(Cc3ccco3)C1=C[C@H](COCc1ccccc1)O[C@@H]2C | 8.2 | . | . | . | .
COc1cccc(NC(=O)CSc2nnc(-c3cc(C)n(-c4ccccc4)c3C)o2)c1 | 2.3 | 56.9* | 7.6 | -6.0 | 24.2
CC(=O)Nc1ccc(S(=O)(=O)Nc2ccc(Cc3ccncc3)cc2)cc1 | 4.0 | -27.9 | -2.4 | -4.0 | .
COCCn1c(C)cc(C(=O)COC(=O)c2ccccc2Br)c1C | 0.6 | 72.6* | -2.4 | -0.5 | 71.3*
O=C(NCc1ccco1)c1ccc2c(c1)N(Cc1ccccc1)C(=O)CS2=O (stereo not drawn) | 3.9 | 60.8* | 1.4 | 7.3 | 15.4
Cc1ccccc1/C=N/Nc1nc2ccccc2[nH]1 | -1.3 | -44.1 | 9.8 | 0.0 | .
CCOc1ccc(NC(=O)CN(C)C(=O)C2CCCC2)cc1OCC | 7.3 | 82.7* | 5.8 | 8.3 | -12.9
O=C(OCC#CCSc1nnc(-c2ccccc2Cl)o1)c1ccc(F)cc1 | -4.5 | . | . | . | .
Cc1nc2ccccc2c(=O)n1-c1ccc(Cl)cc1[N+](=O)[O-] | -21.5 | 80.3* | -2.5 | -1.1 | -10.1
Cc1ccc(C(=O)Nc2ccc3ncccc3c2)cc1 | -0.8 | 55.6* | 14.5 | -15.2 | 31.3
CC(=O)OCC12CC(OC(=O)CC(C)C)C(C)=CC1OC1C(O)C(OC(C)=O)C2(C)C12CO2 (stereo not drawn) | 86.6* | 90.6* | . | 1.5 | 92.6*
COC(=O)Cc1c(O)ccn(Cc2ccc(OC)c(OC)c2)c1=O | 1.8 | 63.0* | -0.1 | -2.0 | -8.1
SMILES | PrPC TRFRET | PrP 5UTR inh | BJeLR viability | MazF activator | PrP 5UTR single
COC(=O)CCn1nnc(-c2ccc(C(C)C)cc2)n1 | -10.6 | 73.5* | 1.5 | 0.5 | 69.5*
Cc1[nH]n(-c2ccccc2)c(=O)c1C(=O)c1cccc(F)c1 | 3.2 | 61.7* | 7.5 | 5.4 | -20.8
O=C(CN1C(=O)c2ccccc2S1(=O)=O)c1ccccc1Cl | 3.9 | 69.0* | 13.3 | . | 70.5*
COc1cc(OC)cc(-c2cc3cc4c(cc3cn2)OCO4)c1 | . | 62.4* | . | 10.1 | 80.6*
COc1ccc(Nc2nc(-c3c(C)nc4ncccn34)cs2)cc1 | -0.3 | 65.5* | . | 2.2 | 86.9*
O=C(O)c1cccc(COc2ccccc2Cl)c1 | 0.4 | 68.9* | 19.5 | -7.2 | 83.4*
COc1cccc(/C=N/Nc2ccc(C(=O)O)cc2)c1O | 3.3 | 88.1* | 27.6 | 5.9 | 89.7*
O=C(Nc1cccc(C(=O)O)c1)Nc1ccc2c(c1)OCO2 | 5.2 | 83.7* | -0.6 | 4.8 | 73.3*
COc1ccc(C(NC(=O)c2cccnc2)c2cc(Cl)c3cccnc3c2O)cc1OC (stereo not drawn) | 1.7 | 88.7* | 12.4 | -5.2 | 30.4
Cc1cccc2cc3c(N)c(C(=O)Nc4ccc(N5CCOCC5)cc4)sc3nc12 | -0.1 | -20.8 | 3.9 | -28.0 | .
CN(C)c1ccc(Nc2nc(N)c3ccccc3n2)cc1 | 13.9 | 77.4* | 32.8 | 7.4 | 62.1*
CCn1c(C)cc(C(=O)COC(=O)c2ccccc2[N+](=O)[O-])c1C | . | 94.5* | . | 3.9 | 96.9*
COc1ccc(/C=C/CN2CCN(Cc3ccccc3)C(CCO)C2)cc1 (stereo not drawn) | -3.8 | 75.7* | 0.6 | 1.7 | -57.5
O=C(O)c1cc(N/N=C/c2ccc3c(c2)OCO3)ccc1Cl | -3.9 | -53.4 | -7.6 | 7.5 | .
Cc1ccc(Cc2c(-c3ccc(C)cc3)nc3ccc(Br)cn23)cc1 | 20.3 | . | . | -46.5 | .
O=C(Nc1cccc(Cl)c1)OCCN1CCCC12CCC(c1ccccc1)CC2 (stereo not drawn) | -5.8 | . | . | . | .
COc1cc(OC)cc(C(=O)N2CCN(Cc3ccccc3Br)CC2)c1 | 5.3 | 85.5* | 1.5 | -3.8 | -6.3
COc1ccc(OC)c(Nc2c3c(nc4ccccc24)CCC3)c1 | 18.9 | 73.6* | 46.9 | 4.9 | 87.1*
O=C(Nc1ccc2ncccc2c1)c1cc(-c2ccc(Cl)cc2)nc2ccccc12 | -4.5 | . | . | . | .
Fc1ccc(-n2nnc(-c3cccnc3)n2)cc1 | 5.5 | -45.4 | -5.1 | 10.5 | .
CC1CC(N(C(=O)c2ccco2)c2ccccc2)c2ccccc2N1C(=O)c1ccco1 (stereo not drawn) | -2.2 | -16.9 | -5.0 | -2.8 | .
C=CCN1[C@@H](CC(C)C)COc2cccc(NCCCN3CCOCC3)c2S1(=O)=O | -5.2 | . | . | . | .
O=C(Nc1ccc2ccccc2c1)c1cnccn1 | -24.1 | -51.2 | 3.7 | -4.8 | .
COC(=O)C1CCN(c2cc(=O)n(-c3ccc(OC)cc3)c(=O)[nH]2)CC1 | -4.0 | 67.7* | -7.3 | 11.1 | -15.2
CC(C)(C)c1ccc(SC2=C[C@@]3(O)CC[C@@H](O)[C@@](Sc4ccc(C(C)(C)C)cc4)(C2=O)[C@H]3O)cc1 | 9.1 | . | . | . | .
CC(=O)N1CCN(c2ccc(NC(=O)c3ccc([N+](=O)[O-])o3)cc2Cl)CC1 | 9.6 | -24.8 | -3.9 | 5.3 | .
COC(=O)c1cn(NC(=O)c2ccccc2[N+](=O)[O-])c(=O)c2ccccc12 | -3.7 | 55.9* | . | -6.9 | -41.0
Cc1cc(C)c2c(N)c(C(=O)Nc3ncc(C)s3)sc2n1 | -27.7 | 89.2* | . | 1.0 | 83.6*
C[C@H](O)[C@@H]1C(=O)N2CCc3c([nH]c4c(-c5ccccc5)cccc34)[C@@H]2C[C@@H]1N(C)C(=S)Nc1ccc(C#N)cc1 | -14.2 | . | . | . | .
